This is an account of results in PubChem BioAssay (EPA / NIEHS).

The structures appear in SMILES notation. Results filed as inconclusive are left out. Activity calls are given as the source filed them. Rule for the calls: active = hit-call score of the fitted dose curve at least 0.9, where 1 is the maximum; inconclusive = response in the unintended direction; inactive = score below 0.9.

Retinoic acid receptor RXR-alpha (Homo sapiens), sequence (P19793 whole entry, looked up): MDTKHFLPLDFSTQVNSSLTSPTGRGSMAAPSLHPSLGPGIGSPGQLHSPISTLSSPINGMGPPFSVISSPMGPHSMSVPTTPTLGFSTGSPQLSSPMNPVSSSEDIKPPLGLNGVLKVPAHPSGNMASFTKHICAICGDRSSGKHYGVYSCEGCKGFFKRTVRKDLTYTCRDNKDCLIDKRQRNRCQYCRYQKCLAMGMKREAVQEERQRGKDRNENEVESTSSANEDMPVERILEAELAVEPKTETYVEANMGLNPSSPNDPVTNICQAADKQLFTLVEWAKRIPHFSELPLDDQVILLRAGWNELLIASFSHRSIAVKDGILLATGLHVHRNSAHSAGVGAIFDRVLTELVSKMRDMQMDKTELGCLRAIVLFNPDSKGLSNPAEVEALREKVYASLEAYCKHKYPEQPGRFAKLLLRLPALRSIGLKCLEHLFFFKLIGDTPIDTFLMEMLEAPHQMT

In the assay the target is Retinoic acid receptor RXR-alpha (Homo sapiens) (UniProt P19793). Description: ATG_RXRa_TRANS: Attagene TRANS-FACTORIAL HepG2 Assay for human Retinoid X Receptor alpha (RXRa) (AID 2283012). As for the experimental part:
ATG_TRANS is a cell-based, multiplexed-readout assay that uses HepG2, a human liver cell line, with measurements taken at 24 hours after chemical dosing in a 24-well plate.ATG_RXRa_TRANS is one of 30 assay component(s) measured or calculated from the ATG_TRANS assay. It is designed to make measurements of mRNA induction, a form of inducible reporter, as detected with fluorescence intensity signals by Reverse transcription polymerase chain reaction (RT-PCR) and Capillary electrophoresis technology.Data from the assay component ATG_RXRa_TRANS was analyzed into 1 assay endpoint. This assay endpoint, ATG_RXRa_TRANS, was analyzed in the positive analysis fitting direction relative to DMSO as the negative control and baseline of activity. Using a type of inducible reporter, measures of mRNA for gain-of-signal activity can be used to understand the reporter gene at the transcription factor-level as they relate to the gene RXRA. Furthermore, this assay endpoint can be referred to as a primary readout, because this assay has produced multiple assay endpoints where this one serves a reporter gene function. To generalize the intended target to other relatable targets, this assay endpoint is annotated to the nuclear receptor intended target family, where the subfamily is non-steroidal.
Human liver HepG2 cells are transiently transfected with multiple reporter transcription units (MRTUs) in 6-well plates using FuGene 6 reagent (Roche; 3 ml FuGene/1 mg DNA). The MRTU constructs are regulated by a cis-regulating element (promoter). […] A major difference between the CIS and TRANS system is that in CIS activities of endogenous TFs are measured, whereas the TRANS assay evaluates changes in activities of exogenous, chimeric NR-Gal4 proteins. […] At the end of 24 hour incubation, total RNA was isolated using TriZol reagent (Invitrogen). The isolated RNA is then reverse-transcribed using oligo(dT) primer and Mo-MLV reverse transcriptase (Invitrogen) with DNAse I (Ambion) treatment for 30 min. The one-tenth of the produced cDNA was amplified by PCR using Taq DNA polymerase (Invitrogen) and two reporter sequence-specific primers. The PCR products were fluorescently labeled by primer extension with 6-arboxyfluorescein (6-FAM) 5'-labeled reporter sequence-specific primer (2 min at 95 C, 20 s at 68 C and 10 min at 72 C) and these products were digested with 5U of HpaI (New England Biolabs) for 2h at 37 C. The fragments were purified using Qiaquick PCR columns (Qiagen), analyzed on an ABI 3130xL genetic analyzer (Applied Biosystems) with peak positions identified by using a set of X-rhodamine (ROX)-labeled MapMarker1000 molecular weight standards (BioVentures). The raw capillary electrophoresis data was processed using Attagraph software (Attagene).
Consider `CCOC(=O)COc1cc(-c2nn(C)c(OC(F)F)c2Cl)c(F)cc1Cl`, for which the compound was classed as inactive.
In the case of `CSC1=N[C@@](C)(c2ccccc2)C(=O)N1Nc1ccccc1`, the compound was called inactive.
Regarding `CCOC(=O)CC(SP(=O)(OC)OC)C(=O)OCC` (stereo not given), the compound was called inactive.
Next, `Cc1cc(C2CC2)nc(Nc2ccccc2)n1`: “inactive”.
`CCCCOC(=O)c1ccccc1C(=O)O`: the result was inactive.
Take `CN1COCN(Cc2cnc(Cl)s2)C1=N[N+](=O)[O-]`: the outcome was inactive.
With `CCCCOC(=O)[C@@H](C)Oc1ccc(Oc2ccc(C#N)cc2F)cc1`, the compound was called inactive.
Next, `CC(C)[C@H](C(=O)O[C@H](C#N)c1cccc(Oc2ccccc2)c1)c1ccc(Cl)cc1`: “inactive”; `CN(C)[C@@H]1C(=O)C(C(N)=O)=C(O)[C@@]2(O)C(=O)C3=C(O)c4c(O)cccc4[C@@](C)(O)[C@H]3[C@H](O)[C@@H]12`: “inactive”.
Next, `O=C(O)c1cc(Oc2ccc(C(F)(F)F)cc2Cl)ccc1[N+](=O)[O-]`: “inactive”; `CCc1cccc(CC)c1N(COC)C(=O)CCl`: “inactive”.
With `FC(F)C(F)(F)OCC(Cn1cncn1)c1ccc(Cl)cc1Cl` (stereo not given) the entry was “inactive”; with `CC(=NC#N)N(C)Cc1ccc(Cl)nc1`, “inactive”.
With `CCC(=O)Nc1ccc(Cl)c(Cl)c1`, the result was inactive.
With `CSc1nnc(C(C)(C)C)c(=O)n1N` the entry was “inactive”.
Take `CCOP(=S)(Oc1cnc(C(C)(C)C)nc1)OC(C)C` (stereo not given): the compound was classed as inactive.
Next, `Nc1nc(N)nc(NC2CC2)n1`: “inactive”; `CC(C)=CC1C(C(=O)OCN2C(=O)C3=C(CCCC3)C2=O)C1(C)C` (stereo not given): “inactive”; `CCC(=NOC/C=C/Cl)C1=C(O)CC(C2CCOCC2)CC1=O` (stereo not given): “inactive”.
Next, `C[Si](Cn1cncn1)(c1ccc(F)cc1)c1ccc(F)cc1`: “inactive”; `CC1=NNC(=O)N(/N=C/c2cccnc2)C1`: “inactive”; `Cc1nn(-c2cc(NS(C)(=O)=O)c(Cl)cc2Cl)c(=O)n1C(F)F`: “inactive”.
With `CCCSP(=O)(OCC)SCCC` the entry was “inactive”; with `CCCCSP(=O)(SCCCC)SCCCC`, “inactive”.
In the case of `CCNc1nc(Cl)nc(NC(C)(C)C#N)n1`, the compound was classed as inactive.
Next, `CSc1nc(NC(C)C)nc(NC(C)C)n1`: “inactive”; `O=[N+]([O-])c1cc(C(F)(F)F)c(Cl)c([N+](=O)[O-])c1Nc1ncc(C(F)(F)F)cc1Cl`: “inactive”; `CCOP(=S)(OCC)SCCSCC`: “inactive”.
Next, `CC(C1CC1)C(O)(Cn1cncn1)c1ccc(Cl)cc1` (stereo not given): “inactive”; `N#CSCSC#N`: “inactive”.
With `CCC(CC)Nc1c([N+](=O)[O-])cc(C)c(C)c1[N+](=O)[O-]`, the result was inactive.
Take `COP(=O)(OC)SCn1c(=O)oc2cc(Cl)cnc21`: the outcome was inactive.
For the compound `COP(=O)(OC)C(O)C(Cl)(Cl)Cl` (stereo not given), the result was inactive.
Next, `C#CCC1=C(C)C(OC(=O)C2C(C=C(C)C)C2(C)C)CC1=O` (stereo not given): “inactive”.
With `CN(C)C(=O)Nc1cccc(C(F)(F)F)c1` the entry was “inactive”; with `CC(C)N(C(=O)SCC(Cl)=C(Cl)Cl)C(C)C`, “inactive”.
With `CCOP(=S)(OCC)Oc1ccc2c(C)c(Cl)c(=O)oc2c1` the entry was “inactive”; with `COc1ccc(C(=CC(=O)N2CCOCC2)c2ccc(Cl)cc2)cc1OC`, “inactive”.
For `Nc1c(Cl)cc([N+](=O)[O-])cc1Cl`, the outcome was inactive.
Take `O=c1ccc(=O)[nH][nH]1`: the call was inactive.
